# From the OligoGym collection
# Biological target: UBA3
# Experiment: pooled miR-30 sensor sort-seq; sequence = guide strand
# Conditions: shRNA
# Further: reference of the scale not given here.
row,Sequence,sensor-assay potency score (higher = more potent)
1,TTGCAGAGAAGCACTATTGGTT,-0.184
2,TTCTTGTCCATCAACAAGCCCC,-0.667
3,ATCTACATCATTAAACACCAAG,-1.38
4,TTACATACTCAATACAGTGTTC,-0.397
5,TTGAATAGTACAGTCTGTGGGG,0.37
6,TTGGATCTAAGACACCATCTTC,0.0215
7,TTAAAATCTTGAATCTTGTTGA,0.888

# Biological target: UBE2F
# Experiment: as above
# Conditions: shRNA
row,Sequence,sensor-assay potency score (higher = more potent)
1,TAGTCATCCACTTTATTCCGGA,-0.0909
2,ACAAACTGTAACACAGTCCATG,-1.41
3,TTTGAGACCATCGTCACGCTTC,0.155
4,TTCTCCATCTACAATGAGCAGT,-0.914
5,TTTATTCCGGAAGTCCTCCTTG,-0.121
6,TTTAACAAGCAATTTGTCTCTC,0.519
7,TAGCTGAAAACAATGAAGCTTG,-0.377
8,TTCAAGTTCTGCAACCTCTTTA,0.721
9,TTTGTCTCTCACAGAAACCCTC,-0.658
10,AACTGTAACACAGTCCATGGGC,-0.0499
11,TTCTGCAGCTTCAATATTCAGT,-0.23
12,TTAACAAGCAATTTGTCTCTCA,-0.236
